This assay relates to RARg homodimer (NR concentration 270 nM). Description: PBM binding z-score (relative to random genomic background probes); higher = stronger binding; sequences stand for … in GC…GCGATTGACAGCGTAGAATGAAGG
The method in brief: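 Custom Agilent 4×180K protein-binding microarrays carried double-stranded probes. Their 34-nt variable regions held direct-repeat seeds, single-nucleotide variants, half-site ablations and random human genomic background sequences. Arrays were incubated 1 h with ligand-free nuclear receptor dimers in PBS pH 7.4, 2% milk, 0.02% Triton X-100, 1 mM DTT, 0.2 mg/mL BSA and 0.4 mg/ml salmon testes DNA. Antibodies against each partner (one per run) detected binding, and scanned fluorescence was regression-normalized. Binding z-scores use random background probes as reference.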
In turn, CAAACTAGGTCGAAGGTCAAAGTCGAGCCAACCA showed a PBM binding z-score of 4.29.

As for GCGACTGGGGCATCAGCAGGTTACTATAACTTAA, the PBM binding z-score came out at 0.379.

For CGAACGAGGCCATGAGTTGATAGCAAATGCCGAT, the PBM binding z-score is 0.821.

For the sequence ATCGAAATGTCGACGAGGTGAGTATACACCGTTT, the PBM binding z-score amounted to 0.657.

Sequence CCTACTGCGCCAAAAAGGTCATTGATGCCGATAA had a PBM binding z-score of 4.32.

Turning to TAGCCTAGGTCATGCGAGCCAGTATAGTGTCGGC, the PBM binding z-score is 3.79.

Regarding CCTATTTGGTCAAGGTCACACACGCTATAGGTAC, the PBM binding z-score was 4.57.

For GGAAAGAGGGCAAGTTGATAGCAGAGTTTGATGG, the PBM binding z-score stood at 3.

Regarding ATACGTAGGTTAGCTGGGGTCATTCAGACTAGGC, the PBM binding z-score stood at 3.01.

With GGAACGAGGGCAAGTTTATAGCAGAGTTTGATGG, the PBM binding z-score came to 2.19.

On to TAGCCTAGGTCAGATCGGGCCAGTTTACGCTATA, for which the PBM binding z-score turned out to be 3.36.

As for CCTTACGGCTCACGAGGTTATAGCACGACGAGCG, the PBM binding z-score was 0.335.

As to GCTTTTAGATCAAGGTTAAGAAAGACTAAGCTAA, the PBM binding z-score came out at 0.485.

Regarding CGTCCAAGGTTAAAGGTCAGTGAAGAGATGACGG, the PBM binding z-score amounted to 5.4.

AGAATGAGGTTGTACGTAGATCAGGGAAGAAAGT: the PBM binding z-score is 0.156.

In the case of CCTAGCAGTCCAATCTGGGTCACTCAAGGCTTGA, the PBM binding z-score worked out at 0.694.

AGAACGAGGGCACGCTGAGTCGATAGCAGAGTAG displayed a PBM binding z-score of 2.12.

For the sequence AGAATGAGGTTATACGTATATCAGGGAAGAAAGT, the PBM binding z-score is 1.35.

Sequence TCTAGTTGGTCAATGGTCACACACTCGAAATGCG registered a PBM binding z-score of 1.31.

As to GGAACGAGGGCAAAGTAGATAGCATCTGTCGACG, the PBM binding z-score turned out to be 1.74.

The sequence AATACAGGGTCACTAGGACAGAGTAGGTACGAAT displayed a PBM binding z-score of 4.79.

For the sequence GTATCAAGGTGAATAGGTCGTTGATGAGTAGGCG, the PBM binding z-score amounted to 1.78.

The values above are taken from the supplement of paper PMC6555819.
